Five molecules from PubChem BioAssay (EPA / NIEHS) can be followed below.

Read-out in test [1]: Human Leukocyte Antigen - DR isotype (HLADR), HLA-DRA (gene 3122)
The experiment in a line: BSK_CASM3C_HLADR: BioMAP Diversity Plus: CASM3C Assay for Human Leukocyte Antigen - DR isotype (HLADR) Biomarker Activity (AID 2283043).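 Also: cell-surface HLA-DR protein level quantified by ELISA.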 The following applies: primary human coronary artery smooth muscle cells; actives raise or lower the signal.

Read-out in test [2]: Macrophage colony-stimulating factor (MCSF), CSF1 (gene 1435)
The experiment in a line: BSK_CASM3C_MCSF: BioMAP Diversity Plus: CASM3C Assay for Macrophage colony-stimulating factor (MCSF) Biomarker Activity (AID 2283044).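 Also: M-CSF protein amount quantified by ELISA after 24 h exposure.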 The following applies: primary human coronary artery smooth muscle cells; actives raise or lower the signal.

Read-out in test [3]: Low-density lipoprotein receptor (LDLR), LDLR (gene 3949)
The experiment in a line: BSK_CASM3C_LDLR: BioMAP Diversity Plus: CASM3C Assay for Low-density lipoprotein receptor (LDLR) Biomarker Activity (AID 2283045).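 Also: LDLR protein level on the cell surface quantified by ELISA.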 The following applies: primary human coronary artery smooth muscle cells; actives raise or lower the signal.

Read-out in test [4]: Monocyte Chemoattractant Protein-1 (MCP1), CCL2 (gene 6347)
The experiment in a line: BSK_CASM3C_MCP1: BioMAP Diversity Plus: CASM3C Assay for Monocyte Chemoattractant Protein-1 (MCP1) Biomarker Activity (AID 2283046).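 Also: MCP-1 level quantified by ELISA 24 h after dosing.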 The following applies: primary human coronary artery smooth muscle cells; actives raise or lower the signal.

Test [5] in a line: BSK_CASM3C_Proliferation: Cell Proliferation Assessment in the BioMAP Diversity Plus: CASM3C Assay (AID 2283047).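 Also: sulforhodamine B total protein stain as relative cell number at 560 nm; sub-confluent cells exposed 48 h before staining; fitted both ways against DMSO so gain or loss of cell number.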 The following applies: primary human coronary artery smooth muscle cells.
Read-out in test [6]: Monokine induced gamma interferon (MIG), CXCL9 (gene 4283)
The experiment in a line: BSK_CASM3C_MIG: BioMAP Diversity Plus: CASM3C Assay for Monokine induced gamma interferon (MIG) Biomarker Activity (AID 2283048).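 Also: MIG protein level measured by ELISA.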 The following applies: primary human coronary artery smooth muscle cells; actives raise or lower the signal.

Read-out in test [7]: serum amyloid A (SAA), SAA1 (gene 6288)
Kind of test: BSK_CASM3C_SAA: BioMAP Diversity Plus: CASM3C Assay for serum amyloid A (SAA) Biomarker Activity (AID 2283049).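 Also: SAA protein level quantified by ELISA.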 The following applies: primary human coronary artery smooth muscle cells; actives raise or lower the signal.

The nature of test [8]: BSK_CASM3C_SRB: Viability Assessment in the BioMAP Diversity Plus: CASM3C Assay (AID 2283050).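 Also: cells exposed to compound for 24 h.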 The following applies: primary human coronary artery smooth muscle cells.
Read-out in test [9]: Thrombomodulin, THBD (gene 7056)
The experiment in a line: BSK_CASM3C_Thrombomodulin: BioMAP Diversity Plus: CASM3C Assay for Thrombomodulin Biomarker Activity (AID 2283051).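 Also: thrombomodulin protein level measured by ELISA 24 h after dosing.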 The following applies: primary human coronary artery smooth muscle cells; actives raise or lower the signal.

Read-out in test [10]: Tissue Factor, F3 (gene 2152)
Kind of test: BSK_CASM3C_TissueFactor: BioMAP Diversity Plus: CASM3C Assay for Tissue Factor Biomarker Activity (AID 2283052).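 Also: cell surface tissue factor protein level read by ELISA.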 The following applies: primary human coronary artery smooth muscle cells; actives raise or lower the signal.

Read-out in test [11]: Interferon-gamma inducible Protein 10 (IP10), CXCL10 (gene 3627)
The experiment in a line: BSK_hDFCGF_IP10: BioMAP Diversity Plus: hDFCGF Assay for Interferon-gamma inducible Protein 10 (IP10) Biomarker Activity (AID 2283053). The following applies: primary human foreskin fibroblasts; actives raise or lower the signal. The gist of the method:
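ELISA read-out of IP-10 (CXCL10) from primary human skin fibroblasts, 24 h after compound addition. Gain or loss of signal versus DMSO baseline, bidirectional curve fitting.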

Read-out in test [12]: Urokinase-type plasminogen activator receptor (uPAR), PLAUR (gene 5329)
Kind of test: BSK_CASM3C_uPAR: BioMAP Diversity Plus: CASM3C Assay for Urokinase-type plasminogen activator receptor (uPAR) Biomarker Activity (AID 2283054).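 Also: cell-surface uPAR protein level quantified by ELISA.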 The following applies: primary human coronary artery smooth muscle cells; actives raise or lower the signal.

Read-out in test [13]: Vascular cell adhesion molecule 1 (VCAM1), VCAM1 (gene 7412)
Kind of test: BSK_CASM3C_VCAM1: BioMAP Diversity Plus: CASM3C Assay for Vascular cell adhesion molecule 1 (VCAM1) Biomarker Activity (AID 2283055).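 Also: VCAM-1 protein level quantified by ELISA on the cells.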 The following applies: primary human coronary artery smooth muscle cells; actives raise or lower the signal.

Read-out in test [14]: Collagen III, COL3A1 (gene 1281)
Kind of test: BSK_hDFCGF_CollagenIII: BioMAP Diversity Plus: hDFCGF Assay for Collagen III Biomarker Activity (AID 2283056). The following applies: primary human foreskin fibroblasts; actives raise or lower the signal. The method in brief:
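hDFCGF primary human dermal fibroblasts; 24 h chemical exposure; collagen III by ELISA; bidirectional curve fit vs DMSO baseline (gain or loss of signal).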

Read-out in test [15]: Epidermal growth factor receptor (EGFR), EGFR (gene 1956)
The experiment in a line: BSK_hDFCGF_EGFR: BioMAP Diversity Plus: hDFCGF Assay for Epidermal growth factor receptor (EGFR) Biomarker Activity (AID 2283057). The following applies: primary human foreskin fibroblasts; actives raise or lower the signal. The gist of the method:
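ELISA readout of EGFR on human dermal fibroblasts (primary foreskin cells), 24 h post-dosing; bidirectional curve fit vs DMSO baseline, gain or loss of signal scored.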

Read-out in test [16]: Interleukin-8 (IL8), CXCL8 (gene 3576)
The experiment in a line: BSK_hDFCGF_IL8: BioMAP Diversity Plus: hDFCGF Assay for Interleukin-8 (IL8) Biomarker Activity (AID 2283058). The following applies: primary human foreskin fibroblasts; actives raise or lower the signal. The method in brief: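 ELISA read-out of IL-8 from primary human foreskin fibroblast cultures taken 24 h after dosing; values are bidirectional fits relative to DMSO vehicle.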

Test [17] is described as follows: BSK_hDFCGF_Proliferation: Cell Proliferation Assessment in the BioMAP Diversity Plus: hDFCGF Assay (AID 2283059).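 Also: curves fitted for both rise and fall of signal versus DMSO baseline.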 The following applies: primary human foreskin fibroblasts. The gist of the method:
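Sub-confluent human foreskin fibroblast cultures receive test chemical […]. Relative cell number is quantified by sulforhodamine B staining (0.1%, after 10% TCA fixation) at 560 nm, with bidirectional fitting referenced to DMSO.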

Read-out in test [18]: Macrophage colony-stimulating factor (MCSF), CSF1 (gene 1435)
Kind of test: BSK_hDFCGF_MCSF: BioMAP Diversity Plus: hDFCGF Assay for Macrophage colony-stimulating factor (MCSF) Biomarker Activity (AID 2283060). The following applies: primary human foreskin fibroblasts; actives raise or lower the signal. The method in brief: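 ELISA read-out of M-CSF in human dermal foreskin fibroblast cultures, 24 h after chemical dosing; gain or loss of signal fitted bidirectionally relative to DMSO baseline.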

A short description of test [19]: BSK_hDFCGF_SRB: Viability Assessment in the BioMAP Diversity Plus: hDFCGF Assay (AID 2283061).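 Also: cells exposed to compound for 24 h before the read.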 The following applies: primary human foreskin fibroblasts. The gist of the method:
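Primary human foreskin fibroblasts; 24 h post-dose; fixed 10% TCA, stained 0.1% SRB, A560 read; total protein as overt cytotoxicity measure; curves fit bidirectionally vs DMSO control.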

Read-out in test [20]: TIMP metallopeptidase inhibitor 1 (TIMP1), TIMP1 (gene 7076)
The experiment in a line: BSK_hDFCGF_TIMP1: BioMAP Diversity Plus: hDFCGF Assay for TIMP metallopeptidase inhibitor 1 (TIMP1) Biomarker Activity (AID 2283062). The following applies: primary human foreskin fibroblasts; actives raise or lower the signal. The method in brief:
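ELISA readout of TIMP-1 from human dermal foreskin fibroblast cultures 24 h post-dosing. Curves were fitted in both directions against DMSO baseline, with SRB total-protein staining in parallel cultures as a cytotoxicity check.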

The source made the active and inactive calls. The calls were made as follows: active = hit-call score of the fitted dose curve at least 0.9, where 1 is the maximum; inactive = score below 0.9.

Usually AC50 stands for the midpoint of the concentration-response curve, whichever way the signal moves. Turning to `CCCCCCCCOc1ccc(C(=O)c2ccccc2)c(O)c1`, the result in test [1], in test [2], in [3], in [4], in test [5] and in test [6] was inactive. For the same molecule, the result in test [7], in test [8], in [9], in [10], in test [11] and in test [12] was inactive. Further, the outcome in [13], in [14], in [15], in test [16], in [18] and in test [19] was inactive. In addition, the outcome in test [20] was inactive. The AC50 in [17] is 20 µM (active).

Consider `c1ccc(C[n+]2cccc3ccccc32)cc1`, for which the outcome in test [1], in [2], in test [3], in test [4], in [5] and in [6] was inactive. In addition, the result in [7], in test [8], in [9], in test [10], in test [11] and in test [12] was inactive. Besides, the outcome in test [13], in test [14], in test [15], in test [16], in test [17] and in [18] was inactive. For the same molecule, the result in test [19] and in [20] was inactive.

With `O=C1c2ccccc2C(=O)N1CCc1noc(-c2ccc(CN3CCCCCC3)s2)n1`, the outcome in test [1], in test [2], in [4], in test [5], in [6] and in test [7] was inactive. For the same molecule, the outcome in [8], in test [9], in [10], in [11], in test [12] and in test [13] was inactive. Besides, the result in [14], in [15], in [16], in test [17], in test [18] and in test [19] was inactive. For the same molecule, the result in test [20] was inactive. Also, the AC50 in test [3] was 27.1 µM (active).

`Cc1cccc2ccccc12`: the outcome in [1], in test [2], in [3], in [4], in test [5] and in test [6] was inactive. In addition, the result in test [7], in [8], in test [9], in test [10], in test [11] and in [12] was inactive. Besides, the outcome in test [13], in test [14], in test [15], in [16], in [17] and in test [18] was inactive. Further, the outcome in test [19] and in test [20] was inactive.

Consider `CC1(C)NC(=O)N(c2ccc([N+](=O)[O-])c(C(F)(F)F)c2)C1=O`, for which the result in test [1], in test [3], in [4], in test [6], in [7] and in [8] was inactive. In addition, the outcome in test [9], in test [10], in [11], in test [12], in test [13] and in [14] was inactive. Also, the outcome in test [15], in [16], in test [17], in test [18], in [19] and in test [20] was inactive. Further, the AC50 in test [2] and in test [5] was 11.8 µM (active) in each case.
